A number with no mark means an inactive call. Results filed as inconclusive are left out. Active and inactive are the calls of the source. Unless noted, calls come from the whole dose curve; as a rule, active = well fitted curve in the direction sought with a large enough effect; inconclusive = small, poorly fitted or top-dose-only effect, or another doubt; inactive = no such curve, though single readings can be large; an effect the other way counts as inactive or inconclusive.

Experiment [1] can be described thus: qHTS assay to identify small molecule inhibitors of chordoma cells - UCH-2 (AID 1259356). Note: series mostly up to about 46 µM.
Experiment [2] can be described thus: P-glycoprotein substrates identified in KB-8-5-11 adenocarcinoma cell line, qHTS therapeutic library screen (AID 1346987). Note: nearly all actives have a fitted effect of over 65% in size. Note: potency is the fitted concentration of half-maximal effect. A digest of the protocol: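 P-gp-mediated resistance screen: KB-8-5-11 cells treated 72 h with compounds in dose-response. CellTiter-Glo viability.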
On the technique in general: qHTS replaces the single test concentration by a dilution series.

The nature of experiment [3]: NS1 protein of Zika virus - qHTS assay to identify small molecule inhibitors in human HEK 293 cells (AID 1347053). Note: series mostly up to about 46 µM; nearly all actives have a fitted effect of over 55% in size. In short, it runs like this: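 Inhibition of NS1 expression was scored in HEK 293 cells given compound 1 h ahead of MR766 virus (MOI = 0.5). Following 24 h at 37 C, two anti-NS1 antibodies generated a TR-FRET signal, scaled between uninfected and infected controls.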

Experiment [4] in a line: qHTS of pediatric cancer cell lines to identify multiple opportunities for drug repurposing: Primary screen for TC32 cells (AID 1347089). Note: nearly all actives have a fitted effect of over 60% in size. In short, it runs like this:
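qHTS, TC32, 48 h drug treatment, CellTiter-Glo luminescence as a proxy for metabolically active cells; primary top concentration 46 µM (MIPE 11-pt, NPC 8-pt); confirmatory 11-pt.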

Experiment [5] can be described thus: qHTS of pediatric cancer cell lines to identify multiple opportunities for drug repurposing: Primary screen for DAOY cells (AID 1347090). Note: series mostly up to about 46 µM; nearly all actives have a fitted effect of over 55% in size. A digest of the protocol:
(§1)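 Viability measured as metabolically active cells via CellTiter-Glo luminescence following 48 hours of compound exposure, 11-point dilutions in confirmatory testing. 500-1,000 cells/well plated 5 hours before dosing; controls were DMSO and 2.3 µM bortezomib.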

Experiment [6] can be described thus: qHTS of pediatric cancer cell lines to identify multiple opportunities for drug repurposing: Primary screen for SJ-GBM2 cells (AID 1347091). A digest of the protocol:
as §1

Experiment [7] deals with Atrial natriuretic peptide receptor 1 (Homo sapiens) (UniProt P16066). The experiment can be described thus: Natriuretic polypeptide receptor (hNpr1) antagonism - Pilot screen (AID 1347049; calls by dose curve;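 note: agonist-evoked cGMP luminescence read 20 min after hNppA addition; series mostly up to about 58 µM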). In short, it runs like this:
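HEK293 cells expressing hNpr1 and GloSensor cGMP luciferase, 1500/well, loaded with 2% GloSensor reagent 2 h, compound 30 min at room temperature; luminescence read before and 20 min after 0.1 nM hNppA stimulation.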

The target in experiment [8] is Atrial natriuretic peptide receptor 2 (Homo sapiens) (UniProt P20594). The experiment can be described thus: Natriuretic polypeptide receptor (hNpr2) antagonism - Pilot subtype selectivity assay (AID 1347050; calls by dose curve; note: potency is the fitted concentration of half-maximal effect). In short, it runs like this: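 HEK293 cells expressing hNpr2 and a GloSensor cGMP luciferase sensor, 1500/well, preloaded 2 h with 2% GloSensor reagent, compound 30 min, then 1 nM hNppC for 20 min. Antagonism from luminescence after versus baseline pre-read; LOPAC in 1:5 titrations.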

In experiment [9] the target is T1, Tyrosine-protein phosphatase non-receptor type substrate 1 (Homo sapiens) + Leukocyte surface antigen CD47 (Homo sapiens) (UniProt P78324+Q08722). The experiment can be described thus: CD47-SIRPalpha protein protein interaction - LANCE assay qHTS validation (AID 1347057; active = well fitted curve in the direction sought with a large enough effect in the signal ratio, with a control signal flat, not every such curve was filed as active; the % refers to the signal ratio; note: series mostly up to about 38 µM). In short, it runs like this:
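First, His-tagged CD47 and Eu-labelled anti-His antibody met the compound for 30 min; next, site-specifically biotinylated SIRPalpha was added for 30 min; finally streptavidin-APC was added before reading the TR-FRET ratio.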

The target in experiment [10] is T1, Tyrosine-protein phosphatase non-receptor type substrate 1 (Homo sapiens) + Leukocyte surface antigen CD47 (Homo sapiens). The experiment can be described thus: CD47-SIRPalpha protein protein interaction - Alpha assay qHTS validation (AID 1347059).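 Note: bead proximity luminescence from CD47 binding SIRPalpha after compound preincubation with SIRPalpha.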 A digest of the protocol: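 Biotinylated Avi-tagged SIRPalpha (25 nM) preincubated 30 min with compound, then His-tagged CD47 (12.5 nM) added 30 min; AlphaScreen with Ni-NTA acceptor and streptavidin donor beads. PBS pH 7.4, 0.05% IGEPAL, room temperature; 7-point titrations.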

For experiment [11], the target named is Parathyroid hormone/parathyroid hormone-related peptide receptor (Homo sapiens) (UniProt Q03431). The experiment can be described thus: qHTS for PTHR1 Agonists: Optimization Screen against the NCGC LOPAC library (AID 1347079).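 Note: GloSensor cAMP luminescence in HEK-293 GP2 cells expressing human PTHR1 with IBMX.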 In short, it runs like this: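 Compounds were tested across a qHTS titration. PTHR1-expressing GP2 cells report cAMP rises via GloSensor luminescence after 1 hr compound exposure at 37C with IBMX present.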

A short description of experiment [12]: Natriuretic polypeptide receptor (hNpr1) antagonism - Pilot counterscreen GloSensor control cell line (AID 1347045; calls by dose curve; note: series mostly up to about 38 µM). A digest of the protocol:
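This counterscreen uses HEK293 cells expressing the GIP/pGS-40F cGMP biosensor. Compound-treated cells are challenged with 50 uM sodium nitroprusside, and the luciferase signal is compared before and after stimulation.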

In experiment [13] the target is T1, Tyrosine-protein phosphatase non-receptor type substrate 1 (Homo sapiens) + Leukocyte surface antigen CD47 (Homo sapiens). The experiment can be described thus: CD47-SIRPalpha protein protein interaction - HTRF assay qHTS validation (AID 1347058; active = well fitted curve in the direction sought with a large enough effect in the signal ratio, not every such curve was filed as active; the % refers to the signal ratio;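 note: recombinant soluble extracellular CD47 with His tag and biotinylated SIRPalpha domains; series mostly up to about 38 µM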). In short, it runs like this:
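TR-FRET read (Ch1/Ch2 ratio) of soluble extracellular CD47 and Avi-biotinylated SIRPalpha domains in PBS pH 7.4 with 0.05% IGEPAL; 7-point compound titration. Sequential 30 min room-temperature steps; non-biotinylated SIRPalpha as control inhibitor.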
For orientation: Time-resolved FRET reads energy transfer from a long-lived donor to a nearby acceptor.

T1 sequence (P78324 whole entry, looked up): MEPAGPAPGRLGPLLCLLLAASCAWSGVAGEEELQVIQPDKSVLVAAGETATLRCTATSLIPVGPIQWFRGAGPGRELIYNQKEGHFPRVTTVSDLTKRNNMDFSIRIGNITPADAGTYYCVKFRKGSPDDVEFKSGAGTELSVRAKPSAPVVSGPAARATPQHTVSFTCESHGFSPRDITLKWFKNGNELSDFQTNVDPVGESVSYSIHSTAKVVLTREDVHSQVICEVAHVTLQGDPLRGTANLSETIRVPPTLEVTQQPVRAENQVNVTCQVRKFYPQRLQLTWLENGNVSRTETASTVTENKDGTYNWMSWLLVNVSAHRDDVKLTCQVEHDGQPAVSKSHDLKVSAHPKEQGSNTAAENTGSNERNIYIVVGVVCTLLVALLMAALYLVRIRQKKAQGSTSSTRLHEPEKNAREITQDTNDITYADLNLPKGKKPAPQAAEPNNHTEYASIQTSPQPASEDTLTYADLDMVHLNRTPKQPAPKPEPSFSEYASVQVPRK
T1 sequence (Q08722 whole entry, looked up): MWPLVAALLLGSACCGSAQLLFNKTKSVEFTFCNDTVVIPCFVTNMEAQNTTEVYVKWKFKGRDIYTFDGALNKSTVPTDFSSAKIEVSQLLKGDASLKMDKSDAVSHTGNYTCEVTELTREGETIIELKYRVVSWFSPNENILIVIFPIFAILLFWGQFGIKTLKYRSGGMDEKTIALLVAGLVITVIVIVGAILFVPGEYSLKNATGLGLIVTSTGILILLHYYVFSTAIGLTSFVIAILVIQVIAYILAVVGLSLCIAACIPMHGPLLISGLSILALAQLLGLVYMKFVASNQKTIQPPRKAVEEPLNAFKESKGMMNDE
Sequence of Atrial natriuretic peptide receptor 2 (Homo sapiens) (P20594 whole entry, looked up): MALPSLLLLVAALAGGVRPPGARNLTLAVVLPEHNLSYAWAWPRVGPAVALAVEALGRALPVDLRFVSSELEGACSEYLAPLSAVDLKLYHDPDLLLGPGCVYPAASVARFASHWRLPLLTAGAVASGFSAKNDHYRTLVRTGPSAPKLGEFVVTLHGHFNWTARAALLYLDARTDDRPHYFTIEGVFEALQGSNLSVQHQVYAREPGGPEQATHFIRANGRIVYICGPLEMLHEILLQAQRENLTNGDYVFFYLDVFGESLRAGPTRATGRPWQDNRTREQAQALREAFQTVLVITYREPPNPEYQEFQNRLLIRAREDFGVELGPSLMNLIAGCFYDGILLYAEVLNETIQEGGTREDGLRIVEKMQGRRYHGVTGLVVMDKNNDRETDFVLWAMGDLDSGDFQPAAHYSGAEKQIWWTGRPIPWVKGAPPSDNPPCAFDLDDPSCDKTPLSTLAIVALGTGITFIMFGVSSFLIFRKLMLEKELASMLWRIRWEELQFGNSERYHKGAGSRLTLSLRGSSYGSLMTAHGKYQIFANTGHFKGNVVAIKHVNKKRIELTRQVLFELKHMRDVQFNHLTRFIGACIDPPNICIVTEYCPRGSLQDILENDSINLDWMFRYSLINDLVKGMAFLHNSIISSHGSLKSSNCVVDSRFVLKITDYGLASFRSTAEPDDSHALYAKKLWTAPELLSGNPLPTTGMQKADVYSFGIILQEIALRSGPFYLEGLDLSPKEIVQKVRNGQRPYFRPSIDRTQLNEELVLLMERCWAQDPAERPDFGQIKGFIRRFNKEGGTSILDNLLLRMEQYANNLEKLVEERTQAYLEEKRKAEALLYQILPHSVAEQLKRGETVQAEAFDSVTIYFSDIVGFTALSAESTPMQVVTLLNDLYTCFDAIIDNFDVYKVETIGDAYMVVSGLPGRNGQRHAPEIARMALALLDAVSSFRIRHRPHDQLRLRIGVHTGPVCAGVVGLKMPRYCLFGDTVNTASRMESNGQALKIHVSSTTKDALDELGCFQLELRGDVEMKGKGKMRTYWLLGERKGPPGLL
Sequence of Parathyroid hormone/parathyroid hormone-related peptide receptor (Homo sapiens) (Q03431 whole entry, looked up): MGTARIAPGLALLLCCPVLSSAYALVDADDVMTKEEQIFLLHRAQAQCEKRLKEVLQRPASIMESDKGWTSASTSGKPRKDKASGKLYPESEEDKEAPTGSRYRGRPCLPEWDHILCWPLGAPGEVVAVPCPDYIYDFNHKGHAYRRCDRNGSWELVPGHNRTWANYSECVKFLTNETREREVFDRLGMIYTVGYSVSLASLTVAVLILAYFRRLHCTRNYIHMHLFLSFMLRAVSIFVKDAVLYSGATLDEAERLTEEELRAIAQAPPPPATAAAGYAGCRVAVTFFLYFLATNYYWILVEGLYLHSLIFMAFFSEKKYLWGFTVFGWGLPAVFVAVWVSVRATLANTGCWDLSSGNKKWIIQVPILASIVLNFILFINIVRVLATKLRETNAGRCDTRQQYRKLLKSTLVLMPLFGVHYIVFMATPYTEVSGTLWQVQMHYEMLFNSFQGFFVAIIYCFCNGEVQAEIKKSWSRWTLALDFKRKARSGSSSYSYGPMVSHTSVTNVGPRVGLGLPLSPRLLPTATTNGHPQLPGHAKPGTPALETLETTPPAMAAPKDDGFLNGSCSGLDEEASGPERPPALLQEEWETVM
Sequence of Atrial natriuretic peptide receptor 1 (Homo sapiens) (P16066 whole entry, looked up): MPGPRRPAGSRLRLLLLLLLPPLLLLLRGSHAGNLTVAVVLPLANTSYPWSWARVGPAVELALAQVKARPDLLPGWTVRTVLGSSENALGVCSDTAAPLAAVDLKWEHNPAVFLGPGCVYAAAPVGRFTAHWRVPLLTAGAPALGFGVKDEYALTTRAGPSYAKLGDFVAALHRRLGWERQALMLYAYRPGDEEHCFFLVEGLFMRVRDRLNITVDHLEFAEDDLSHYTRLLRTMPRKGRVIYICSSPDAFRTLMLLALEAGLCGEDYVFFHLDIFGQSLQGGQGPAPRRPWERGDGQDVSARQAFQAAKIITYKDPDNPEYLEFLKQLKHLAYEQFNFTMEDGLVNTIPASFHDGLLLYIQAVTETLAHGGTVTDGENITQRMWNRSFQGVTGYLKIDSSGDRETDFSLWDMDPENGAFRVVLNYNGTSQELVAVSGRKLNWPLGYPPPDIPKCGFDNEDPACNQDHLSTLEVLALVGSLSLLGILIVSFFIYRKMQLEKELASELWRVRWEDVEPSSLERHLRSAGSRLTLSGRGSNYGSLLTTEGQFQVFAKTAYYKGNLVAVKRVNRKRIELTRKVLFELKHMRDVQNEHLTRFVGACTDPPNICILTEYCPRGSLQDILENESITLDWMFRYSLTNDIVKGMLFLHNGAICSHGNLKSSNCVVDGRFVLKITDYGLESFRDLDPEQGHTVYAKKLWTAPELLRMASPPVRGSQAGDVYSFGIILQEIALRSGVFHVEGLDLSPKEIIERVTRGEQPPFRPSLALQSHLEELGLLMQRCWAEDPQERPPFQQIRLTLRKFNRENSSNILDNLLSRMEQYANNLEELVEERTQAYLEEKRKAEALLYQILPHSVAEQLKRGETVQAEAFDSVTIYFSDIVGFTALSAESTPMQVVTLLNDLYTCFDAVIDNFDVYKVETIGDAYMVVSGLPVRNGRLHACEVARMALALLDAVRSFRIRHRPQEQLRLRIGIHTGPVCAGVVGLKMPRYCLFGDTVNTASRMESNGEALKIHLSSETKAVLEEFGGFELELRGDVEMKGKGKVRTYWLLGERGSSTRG

For the compound `c1ccc2c(CC3=NCCN3)cccc2c1`, the compound was classed as inactive in experiment [1]. The Potency result in [2], in [3], in experiment [4], in experiment [5] and in [6] was “inactive” in each case.

As to `Cc1cc2c(cc1S(N)(=O)=O)S(=O)(=O)CCC2`, the outcome in experiment [1] was inactive. Moreover, the Potency result in [2], in experiment [3], in [4], in experiment [5] and in experiment [6] was “inactive” each time.

`O=c1cc[nH]c(=S)[nH]1`: in experiment [1], the compound was called inactive. Also, the Potency result in experiment [2], in experiment [3], in experiment [5] and in experiment [6] was “inactive” in each case.

Regarding `CC(CN1c2ccccc2Sc2ccccc21)N(C)C` (stereo not given), the outcome in experiment [1], in [7], in [9] and in experiment [10] was inactive. The Potency entry in experiment [8], in experiment [3], in experiment [11], in [5] and in experiment [6] was “inactive” in each case.

Turning to `Oc1cccc(O)c1`, in [1], the outcome was inactive. Moreover, the Potency result in [2], in [3], in [4], in [5] and in experiment [6] was “inactive” in each case.

For `N=c1c[n+](N2CCOCC2)[n-]o1`, the outcome in [12], in experiment [7], in experiment [9] and in experiment [10] was inactive. Further, the Potency entry in experiment [8], in [3] and in experiment [11] was “inactive” throughout.

On to `CCN(CC)CCSC(=O)C(c1ccccc1)c1ccccc1`, for which the outcome in [1] was inactive. Also, the Potency result in experiment [3], in [4] and in [5] was “inactive” each time.

`CCCCc1ncc(/C=C(\Cc2cccs2)C(=O)O)n1Cc1ccc(C(=O)O)cc1`: the call in [1], in experiment [9] and in experiment [10] was inactive. For the same compound, the Potency result in [3], in experiment [4], in [5] and in experiment [6] was “inactive” throughout.

Take `CCN(CC)CCCC(C)Nc1c2ccc(Cl)cc2nc2ccc(OC)cc12` (stereo not given): the outcome in [1] and in experiment [7] was inactive. Further, the Potency entry in experiment [8], in [3] and in experiment [11] was “inactive” in each case.

Turning to `CN(C)CCCN1c2ccccc2CCc2ccccc21`, the Potency in experiment [2] was 9.2 µM (active); in [8], 16.5 µM (active). In addition, the outcome in experiment [12], in experiment [7], in [9], in [13] and in [10] was inactive. The Potency entry in experiment [3], in experiment [11], in [5] and in experiment [6] was “inactive” each time.

With `Cn1c(=O)c2c(ncn2CC2OCCO2)n(C)c1=O`, the outcome in experiment [1] was inactive. Besides, the Potency result in [3], in experiment [4], in experiment [5] and in experiment [6] was “inactive” in each case.

Regarding `CNCC(O)c1ccc(O)c(O)c1` (stereo not given), the compound was classed as inactive in experiment [12], in experiment [7], in [9], in experiment [13] and in experiment [10]. The Potency result in experiment [8], in experiment [3], in [11], in experiment [4], in experiment [5] and in experiment [6] was “inactive” each time.

Regarding `O=C1OC(OC(=O)c2cccnc2Nc2cccc(C(F)(F)F)c2)c2ccccc21` (stereo not given), the compound was called inactive in [1]. Also, the Potency result in experiment [3], in experiment [5] and in experiment [6] was “inactive” throughout.

Regarding `COCCOC(=O)C1=C(C)NC(C)=C(C(=O)OC/C=C/c2ccccc2)C1c1cccc([N+](=O)[O-])c1` (stereo not given), the compound was classed as inactive in experiment [1], in experiment [7] and in experiment [9]. In addition, the Potency entry in [8], in experiment [11], in [4] and in [5] was “inactive” each time.

For the compound `Cc1cccc(Nc2cc(Cl)nc(SCC(=O)O)n2)c1C`, in experiment [1], the call was inactive. Also, the Potency result in experiment [3], in experiment [4], in experiment [5] and in experiment [6] was “inactive” in each case.

Regarding `COC(=O)C1=C(C)NC(C)=C(C(=O)OC)C1c1ccccc1[N+](=O)[O-]`, the compound was called inactive in experiment [1], in experiment [7] and in [9]. For the same compound, the Potency in experiment [8] was 13.1 µM (active). Further, the Potency entry in experiment [3], in experiment [11], in experiment [4] and in [6] was “inactive” in each case.

In the case of `CN(C)CC[C@@H](c1ccc(Cl)cc1)c1ccccn1`, in experiment [7], the compound was classed as inactive. Moreover, the Potency entry in [3], in experiment [11], in experiment [4], in experiment [5] and in experiment [6] was “inactive” throughout.

`CN(C)CCC=C1c2ccccc2CCc2ccccc21`: the compound was classed as inactive in [12], in experiment [7], in experiment [9], in experiment [13] and in experiment [10]. Moreover, the Potency result in experiment [3], in experiment [11], in experiment [4] and in [5] was “inactive” each time.

`O=C1O[C@H](CO)[C@@H](O)[C@H](O)[C@H]1O`: in [1], the compound was classed as inactive. The Potency entry in experiment [3], in experiment [4], in [5] and in experiment [6] was “inactive” each time.

For the compound `CN(C)CCOC(C)(c1ccccc1)c1ccccn1` (stereo not given), the compound was classed as inactive in experiment [12], in experiment [7], in experiment [9], in experiment [13] and in [10]. The Potency result in experiment [8], in experiment [3], in [11], in [4], in experiment [5] and in [6] was “inactive” in each case.

On to `C[C@H](NC(CCc1ccccc1)C(=O)O)C(=O)N1CCC[C@H]1C(=O)O` (stereo not given in full), for which the Potency entry in experiment [2], in experiment [3], in experiment [4], in experiment [5] and in [6] was “inactive” each time. The result in [9], in experiment [13] and in experiment [10] was inactive.

For the origin of these results see PubChem BioAssay (NCATS).
